These results are taken from PubChem BioAssay.

Experiment [1] concerns Human papillomavirus type 1a protein E7 (residues 44-93). Put plainly: HPV1a E7 fragment binders on microarrays, primary screen, biochemical, small-molecule microarray, residues 44-93, 635 nm fluorescence (AID 1108).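 Also: E7 fragment applied at 1 µg/mL in TBST for 1 h at 4 C; score combines spot fluorescence with its signal to noise ratio.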 The settings on record: small-molecule microarray binding, fluorescence 635 nm; higher = more signal.
Experiment [2] can be described thus: modulators of HCV replicon luciferase signal, primary screen, HCV replication inhibitor project, Huh7 cells, luciferase reporter (AID 1109).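 Also: huh7 hepatoma cells harbouring a luciferase neomycin HCV replicon reporter; luciferase luminescence as measure of HCV replicon replication; test concentration not given here.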 Conditions: 48 h, higher = more signal.
Experiment [3] has as its target Left-right determination factor 2 (Homo sapiens) (UniProt O00292). In words: LEFTY2 binders on small-molecule microarrays, primary screen, biochemical, small-molecule microarray, 635 nm fluorescence scan (AID 1110). The settings on record: LEFTY2 binding, higher = more signal.
Experiment [4] addresses Calmodulin-1 (Homo sapiens) (UniProt P0DP23). In words: CALM1 binders on microarrays, EGTA buffer, profiling panel, biochemical, small-molecule microarray, Cy5-labelled CALM1 (AID 1111).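 Also: labelled calmodulin applied in Tris saline Tween buffer holding calcium plus EGTA and DTT.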 The settings on record: Cy5-CALM1 binding fluorescence, higher = more signal.
Experiment [5] shares this target. In words: calcium-bound CALM1 binders on microarrays, profiling panel, artefact control for SMM control-protein annotation, biochemical, small-molecule microarray, Cy5-labelled CALM1, plus calcium (AID 1112).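 Also: score merges spot fluorescence with signal to noise from triplicate slides.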 Conditions: Cy5-CALM1 binding fluorescence, higher = more signal.
Experiment [6] in a line: small-molecule microarray binders of probe aWnt5a, primary screen, biochemical, biotinylated probe, 635/667 nm fluorescence (AID 1113).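 Also: score merges 667 nm fluorescence intensity with signal-to-noise per printed feature.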 The settings on record: higher = more signal.
Experiment [7] can be described thus: small-molecule microarray binders of probe aShh, primary screen, biochemical, biotinylated probe, 635/667 nm fluorescence (AID 1114).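 Also: probe is biotin-labelled aShh protein from a stem cell growth factor screen; measures binding of labelled protein to compounds printed on the slide; score merges feature fluorescence at 667 nm with signal-to-noise.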 The settings on record: higher = more signal.
The nature of experiment [8]: small-molecule microarray binders of probe aNog, primary screen, biochemical, biotinylated probe, 635/667 nm fluorescence (AID 1115).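 Also: probe is biotinylated aNog protein used at 0.15 µg/mL for 1 h at 4 C; z-score combines 667 nm fluorescence of each spot with its signal to noise.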 Conditions: higher = more signal.
Experiment [9] deals with Torsin-1A-interacting protein 1 (Homo sapiens) (UniProt Q5JTV8). In words: LAP1 binders from COS7 cell lysate, primary screen, small-molecule microarray, 635/667 nm fluorescence (AID 1116). The settings on record: COS7-hLAP1 lysate binding, 635 nm fluorescence, higher = more signal.
Experiment [10] concerns the target Alpha-bungarotoxin (Bungarus multicinctus) (UniProt P60615). Put plainly: alpha-bungarotoxin binders on microarray, profiling panel, artefact control for SMM control protein annotation, biochemical, small-molecule microarray, Alexa647 label, 635/667 nm fluorescence (AID 1117). The settings on record: alpha-BTX-A647 binding fluorescence, higher = more signal.
A further experiment addresses Albumin (Bos taurus) (UniProt P02769). In words: bovine serum albumin binders on microarray, profiling panel, artefact control for SMM control protein annotation, biochemical, small-molecule microarray, Alexa647 label, 635/667 nm fluorescence (AID 1118).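 Also: score merges 667 nm emission intensity and signal-to-noise per printed compound spot.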 The settings on record: BSA-A647 binding, fluorescence 635 nm, higher = more signal.
Experiment [11] can be described thus: small-molecule microarray binders of probe aXIP, primary screen, biochemical, NeuroSMM set, 635/667 nm fluorescence (AID 1119).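 Also: probe is the protein aXip251-270 applied at 1 µg/mL to compound-printed slides; binding of probe to printed compounds measured as 667 nm fluorescence plus signal to noise.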 Conditions: higher = more signal, called active from +8 up or from −8 down.
Experiment [12] in a line: small-molecule binders of probe aNOTCH3, primary screen, biochemical, small-molecule microarray, 635/667 nm fluorescence (AID 1120).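 Also: probe is a biotin-tagged antibody raised against NOTCH3 rather than NOTCH3 protein; score merges spot fluorescence near 667 nm with spot signal to noise.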 Conditions: higher = more signal.
A short description of experiment [13]: small-molecule binders of probe aNOTCH2, primary screen, biochemical, small-molecule microarray, 635/667 nm fluorescence (AID 1121).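 Also: score merges feature fluorescence read at 667 nm with its signal to noise.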 The settings on record: higher = more signal.
Experiment [14] has as its target Carbonic anhydrase 2 (Homo sapiens) (UniProt P00918). In words: CAII small-molecule binders, profiling panel, biochemical, small-molecule microarray, Alexa647-labelled CAII (AID 1122). Conditions: CAII-A647 binding fluorescence, higher = more signal.
The nature of experiment [15]: COS7 lysate on small-molecule microarray, probe aHis, 635 nm (AID 1123).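 Also: z-score combines 667nm fluorescence intensity with signal-to-noise per printed compound spot.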 The settings on record: COS7 cell lysate, fluorescence, higher = more signal.
Experiment [16] can be described thus: compound binding in COS7 lysate, probe aLAP1, primary screen, cell lysate, small-molecule microarray (AID 1124).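 Also: lysate comes from COS7 cells expressing LAP1 and is applied at 0.3 µg/mL; score merges spot fluorescence near 667 nm with signal-to-noise over triplicate slides.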 The settings on record: probe aLAP1, fluorescence, higher = more signal.
The test system of the next experiment is Sam68 (KHDRBS1). In words: Sam68 small-molecule binders, primary screen, biochemical, small-molecule microarray, 635 nm fluorescence (AID 1125).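 Also: score merges 667 nm channel intensity with signal to noise over triplicate slides.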 Conditions: small-molecule microarray binding, higher = more signal.
The test system of experiment [17] is Chordin-like protein 2 (CHRDL2). Put plainly: CHRDL2 small-molecule binders, primary screen, biochemical, small-molecule microarray, 635 nm fluorescence (AID 1126).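 Also: printed compound slides probed with Chrdl2 protein at 4 µg/mL for 1 h at 4 C; score merges 667 nm emission intensity with signal to noise over three replicate slides.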 Conditions: small-molecule microarray binding, fluorescence 635 nm; higher = more signal.
Experiment [18] has as its target Concanavalin-A (Canavalia ensiformis) (UniProt P02866). In words: ConA small-molecule binders, primary screen, artefact control for SMM control protein annotation, biochemical, small-molecule microarray, Alexa647 label, 635 nm (AID 1127).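 Also: z combines 667 nm emission intensity with signal-to-noise across three replicate slides.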 Conditions: ConA-A647 binding fluorescence, higher = more signal.

Activity calls are given as the source filed them.

Torsin-1A-interacting protein 1 (Homo sapiens), sequence (Q5JTV8 whole entry, looked up): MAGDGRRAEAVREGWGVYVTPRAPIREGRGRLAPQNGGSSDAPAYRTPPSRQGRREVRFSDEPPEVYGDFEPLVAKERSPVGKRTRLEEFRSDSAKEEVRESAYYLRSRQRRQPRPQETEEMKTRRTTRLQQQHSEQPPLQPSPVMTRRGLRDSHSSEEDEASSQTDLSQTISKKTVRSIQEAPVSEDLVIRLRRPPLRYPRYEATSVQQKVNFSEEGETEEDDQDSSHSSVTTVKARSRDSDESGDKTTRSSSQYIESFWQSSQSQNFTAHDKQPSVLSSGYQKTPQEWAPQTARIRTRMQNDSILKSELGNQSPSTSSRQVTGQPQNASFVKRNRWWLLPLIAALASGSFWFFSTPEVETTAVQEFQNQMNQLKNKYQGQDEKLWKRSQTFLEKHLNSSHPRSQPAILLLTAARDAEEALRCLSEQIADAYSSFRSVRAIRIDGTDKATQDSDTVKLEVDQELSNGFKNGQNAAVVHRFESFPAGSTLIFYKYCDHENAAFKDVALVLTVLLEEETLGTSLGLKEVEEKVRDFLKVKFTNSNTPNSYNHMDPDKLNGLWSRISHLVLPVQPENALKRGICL
Albumin (Bos taurus), sequence (P02769 whole entry, looked up): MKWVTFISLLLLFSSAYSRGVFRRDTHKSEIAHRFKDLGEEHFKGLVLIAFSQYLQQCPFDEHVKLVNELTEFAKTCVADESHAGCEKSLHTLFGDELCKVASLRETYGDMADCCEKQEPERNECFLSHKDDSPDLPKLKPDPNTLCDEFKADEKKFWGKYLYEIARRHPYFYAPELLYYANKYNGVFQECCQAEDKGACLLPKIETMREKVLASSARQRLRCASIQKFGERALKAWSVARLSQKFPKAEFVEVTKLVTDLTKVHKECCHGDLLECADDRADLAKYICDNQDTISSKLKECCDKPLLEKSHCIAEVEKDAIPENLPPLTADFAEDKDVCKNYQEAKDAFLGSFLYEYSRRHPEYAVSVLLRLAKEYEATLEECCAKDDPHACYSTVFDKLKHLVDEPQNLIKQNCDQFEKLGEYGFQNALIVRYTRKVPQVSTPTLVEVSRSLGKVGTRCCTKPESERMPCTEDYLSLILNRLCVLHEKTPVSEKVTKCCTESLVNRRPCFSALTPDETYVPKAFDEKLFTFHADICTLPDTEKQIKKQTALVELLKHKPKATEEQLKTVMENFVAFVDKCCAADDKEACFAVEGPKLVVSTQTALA
Concanavalin-A (Canavalia ensiformis), sequence (P02866 whole entry, looked up): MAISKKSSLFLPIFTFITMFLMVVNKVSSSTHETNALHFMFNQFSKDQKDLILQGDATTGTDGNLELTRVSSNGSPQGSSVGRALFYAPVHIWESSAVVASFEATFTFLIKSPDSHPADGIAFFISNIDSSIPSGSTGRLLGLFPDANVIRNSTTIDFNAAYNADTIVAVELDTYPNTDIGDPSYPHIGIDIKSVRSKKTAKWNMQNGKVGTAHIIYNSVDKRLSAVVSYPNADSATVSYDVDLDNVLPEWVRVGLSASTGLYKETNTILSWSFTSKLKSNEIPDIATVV
Left-right determination factor 2 (Homo sapiens), sequence (O00292 whole entry, looked up): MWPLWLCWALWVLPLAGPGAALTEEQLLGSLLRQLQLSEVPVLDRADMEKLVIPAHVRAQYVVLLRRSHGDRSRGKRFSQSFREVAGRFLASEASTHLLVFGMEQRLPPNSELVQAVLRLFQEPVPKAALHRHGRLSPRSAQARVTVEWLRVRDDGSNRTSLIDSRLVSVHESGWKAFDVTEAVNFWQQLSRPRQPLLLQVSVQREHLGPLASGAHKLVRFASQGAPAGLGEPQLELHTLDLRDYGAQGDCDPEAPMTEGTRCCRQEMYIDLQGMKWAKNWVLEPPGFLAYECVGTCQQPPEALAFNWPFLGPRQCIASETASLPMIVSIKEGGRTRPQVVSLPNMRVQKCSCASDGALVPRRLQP
Alpha-bungarotoxin (Bungarus multicinctus), sequence (P60615 whole entry, looked up): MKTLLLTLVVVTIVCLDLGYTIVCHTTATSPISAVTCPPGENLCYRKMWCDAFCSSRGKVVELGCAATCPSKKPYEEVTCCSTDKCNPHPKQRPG

With `O=C(CS)NCCCCCNC(=O)[C@H]1C[C@H]2C(=O)N[C@@H](Cc3ccccc3)C(=O)N2[C@H]1c1cccc(OCCO)c1`, the composite z-score is 0.729 in experiment [1]; 1.03 in [3]; -0.137 in experiment [4]; -0.358 in experiment [5]; 0.0388 in experiment [6]; -0.153 in [7]. Also, the composite z-score is -0.259 in experiment [8]; 1.12 in experiment [9]; 0.656 in experiment [10]; -1.62 with Albumin (Bos taurus); 0.273 in experiment [12]; -0.0562 in experiment [13]. The composite z-score in experiment [14] was found to be 0.484; in [15], 1.75; in [16], 0.76; with Sam68 (KHDRBS1) it was 1.31; in experiment [17], 1.43; in [18] it was 1.18. Also, the z-score in experiment [2] is -0.24. In addition, the composite Z-score in experiment [11] is 0.482 (inactive).
As to `CCCCCCCCCCC(O)C1C=CC2C(=O)N(c3ccccc3)C(=O)C2N1Nc1ccc([N+](=O)[O-])cc1` (stereo not given), the composite z-score in experiment [1] is 1.41; in experiment [3], -0.193; in [4], 1.01; in [5] it was 0.496; in experiment [6], -0.0263; in experiment [7], -0.0146. The composite z-score was 1.1 in experiment [8]; -0.105 in [9]; 1 in experiment [10]; 0.804 in the experiment with Albumin (Bos taurus); 0.216 in experiment [12]; -0.0984 in [13]. Also, the composite z-score was 0.594 in experiment [14]; 1.63 in experiment [15]; 0.109 in experiment [16]; 1.31 in the experiment with Sam68 (KHDRBS1); -0.301 in experiment [17]; 1.05 in [18]. In addition, in experiment [2], the z-score was -2.47. Moreover, the composite Z-score in experiment [11] is 0.568 (inactive).
Consider `O=C1C2C=CC(C(O)c3ccccn3)N(Nc3ccccc3F)C2C(=O)N1c1ccccc1` (stereo not given), for which the composite z-score in [1] was 0.642; in [3], 0.0355; in experiment [4], -0.116; in [5] it was -0.332; in [6], -0.0685; in [7] it was 0.0278. Moreover, the composite z-score in experiment [8] is -0.216; in experiment [9] it was 0.0065; in [10], 0.231; in the experiment with Albumin (Bos taurus) it was 0.127; in experiment [12], -0.0918; in experiment [13], -0.111. The composite z-score turned out to be 0.766 in experiment [14]; 0.596 in experiment [15]; 0.753 in [16]; 0.0702 with Sam68 (KHDRBS1); 0.194 in experiment [17]; 0.634 in experiment [18]. In experiment [2], the z-score worked out at 0.426. In addition, the composite Z-score in experiment [11] is -0.21 (inactive).
With `CCOC1=C2C(c3ccc(C)cc3)N(S(=O)(=O)c3ccc(C)cc3)CC2n2c(=O)n(-c3ccccc3)c(=O)n2C1` (stereo not given), the composite z-score was 1.32 in experiment [1]; 0.584 in experiment [3]; 0.683 in experiment [4]; -0.332 in [5]; 0.0244 in [6]; -0.0866 in [7]. The composite z-score in [8] was 0.664; in [9], 0.582; in experiment [10], 1.42; with Albumin (Bos taurus) it was 0.495; in [12], 0.125; in [13], -0.0276. In addition, the composite z-score in experiment [14] was determined as 0.639; in experiment [15], 2.65; in [16], 0.91; with Sam68 (KHDRBS1), 1.35; in experiment [17] it was 0.339; in experiment [18] it was 1.14. The same compound gave a z-score in experiment [2] of -1.1. For the same compound, the composite Z-score in experiment [11] is 0.193 (inactive).
For the compound `O=C1C2C=CC(C(O)c3ccc(B(O)O)cc3)N(Nc3ccc([N+](=O)[O-])cc3)C2C(=O)N1c1ccccc1` (stereo not given), the composite z-score in experiment [1] was 1.38; in experiment [3], 0.528; in experiment [4], 0.394; in experiment [5] it was 0.218; in experiment [6] it was -0.0107; in experiment [7], -0.0146. The composite z-score in [8] is 0.46; in experiment [9], 0.151; in experiment [10] it was 0.435; in the experiment with Albumin (Bos taurus), 0.832; in [12] it was 0.172; in [13] it was -0.0439. The composite z-score in experiment [14] was determined as 0.654; in experiment [15], 2.02; in experiment [16], 0.588; with Sam68 (KHDRBS1) it was 1.32; in [17], 0.262; in experiment [18] it was 0.738. This compound gave a z-score in experiment [2] of -4.39. Also, the composite Z-score in experiment [11] was 0.142 (inactive).
With `CCN(CC)c1ccc(N2CC=CC34O[C@@H]5/C=C\CCCOC(=O)C5[C@H]3C(=O)N(CCCO)[C@@H]4C2=O)cc1` (stereo not given in full), the composite z-score is 0.941 in experiment [1]; -2.09 in experiment [3]; -0.629 in experiment [4]; 0.479 in experiment [5]; -0.197 in experiment [6]; 0.14 in experiment [7]. Moreover, the composite z-score was -0.0238 in [8]; 2.44 in experiment [9]; -1.44 in experiment [10]; -1.05 with Albumin (Bos taurus); -0.373 in experiment [12]; -0.104 in [13]. For the same compound, the composite z-score in [14] is 0.935; in experiment [15], 3.01; in experiment [16] it was 2.3; with Sam68 (KHDRBS1), 0.244; in [17], -1.83; in experiment [18], -0.77. Also, the z-score in [2] was -0.597. Further, the composite Z-score in [11] is 0.895 (inactive).
